This is a sample that favours compounds with a hit; in the whole collection about 7.8% have one here.
VACV mCherry inh: vaccinia inhibition (mCherry reporter); Vaccinia virus mCherry reporter infection, fluorescence; Potency, µM (titrated, usually from 36.5 µM), hits mostly inhibitors; 0.63% of 310,000 active; AID 720579; calls by dose curve; tested in A549 cells; also: nearly all actives have a fitted effect of over 35% in size
HCV inh: HCV inhibition; Huh7.5.1 HCVcc-Cre infection, luciferase reporter, 44 h; Potency, µM (doses to about 41.8 µM), hits mostly inhibitors; 3.4% of 340,000 active; AID 651820; active = well fitted inhibition curve with a large enough effect; inconclusive = small, poorly fitted or top-dose-only effect, or another doubt; inactive = no such curve, though single readings can be large or run the other way
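Infectious HCVcc-Cre (~0.5 moi) was added to cells just after compound, with cells seeded 4 h earlier at 1,000 per well. Luciferase activity after 44 h culture reported infection; substrate was incubated 15 min at room temperature before reading.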
Lassa entry inh: blocks Lassa virus binding to or entry into cells. AID 540256. Potency, µM (highest dose often 37.9 µM), actives largely listed as inhibitors. 1.2% of 300,000 active. Lassa virus pseudotype entry inhibition, cell reporter; calls by dose curve; tested in HEK293 cells; also: nearly all actives have a fitted effect of over 50% in size
HCMV antiviral: human cytomegalovirus inhibition; AID 1259415; activity change, negative = inhibition, % at 57.5 µM; HFF cells, HCMV-luciferase reporter, 72 h; hits give low values; 4.5% of 410,000 active; in the data active = activity change below about -60%; inconclusive = no clear call, values can overlap the other calls; inactive = above about -39%
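Two compound doses tested in HFFs infected with HCMV-luciferase, MOI 1 PFU/cell, 72 h at 37C. Lysate luminescence read with OneGlo; data normalized against buffer-only and 10uM Salinomycin inhibitor controls.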
Vaccinia Venus: inhibitors of vaccinia virus (Venus reporter). 0.46% of 330,000 active. Vaccinia virus Venus reporter expression, fluorescence. Potency, µM (series often up to 36.5 µM), usual class: inhibitors; calls by dose curve; tested in A549 cells; also: nearly all actives have a fitted effect of over 30% in size
Marburg entry inh: blocks Marburg virus binding to or entry into cells | 1.8% of 300,000 active | Potency, µM (highest dose often 37.8 µM), most hits filed as inhibitors | AID 540276 | Marburg virus pseudotyped entry inhibition, cell reporter; calls by dose curve; tested in HEK293 cells
Numbers stand for hits; [ ] = another dose, or the depositor's remark.

For Cn1ccc2cc(NC(=O)Nc3cccnc3)ccc21 the results were VACV mCherry inh inactive, HCV inh inconclusive, HCMV antiviral -100 and Vaccinia Venus inactive.
Screening c1ccc(CNc2nc(CN3CCOCC3)nc3scc(-c4ccccc4)c23)cc1 returned VACV mCherry inh inactive, HCV inh inactive, Lassa entry inh inactive, HCMV antiviral inactive, Vaccinia Venus inactive and Marburg entry inh inconclusive.
Cc1ccc(Nc2c(-c3ccc(O)cc3)nc3cccc(C)n23)cc1 was read as VACV mCherry inh inactive, Lassa entry inh inactive, HCMV antiviral inactive, Vaccinia Venus inactive and Marburg entry inh inactive.
`c1ccc2c(N3CCOCC3)nc(-c3ccncc3)nc2c1` gave HCV inh inconclusive, Lassa entry inh inactive, HCMV antiviral inactive, Vaccinia Venus inactive and Marburg entry inh inconclusive.
CCc1ccc(-c2cc(C)no2)cc1S(=O)(=O)N1CCOc2ccccc21 was read as VACV mCherry inh inactive, HCV inh 11µM, Lassa entry inh inconclusive, HCMV antiviral -74, Vaccinia Venus inactive and Marburg entry inh inconclusive.
For FC(F)(F)c1cc(CCN2CCNC[C@H]2Cc2cccc3ccccc23)cc(C(F)(F)F)c1 the results were VACV mCherry inh inconclusive, HCV inh inconclusive, HCMV antiviral -80 and Vaccinia Venus inactive.
`COc1ccc(CNc2nc(C)c([N+](=O)[O-])c(C)c2C#N)cc1` gave VACV mCherry inh inactive, HCV inh inactive, Lassa entry inh inactive, HCMV antiviral inconclusive, Vaccinia Venus inactive and Marburg entry inh inactive.
CCCCCCCOC(=O)C1=C(C)Nc2ncnn2C1c1cccs1 (stereo not drawn) was read as VACV mCherry inh inactive, HCV inh inconclusive, Lassa entry inh 13µM, HCMV antiviral inactive, Vaccinia Venus inactive and Marburg entry inh inconclusive.
Cc1ccc(NC(=O)c2cc(S(=O)(=O)N(C)C3CCCCC3)ccc2F)cc1C was read as VACV mCherry inh inactive, Lassa entry inh inactive, HCMV antiviral inactive and Vaccinia Venus inactive.
`COc1ccc(N2CC3=C(C2=O)C(c2ccc(Br)cc2)NC(=O)N3C)cc1` (stereo not drawn) gave VACV mCherry inh inactive, Lassa entry inh inconclusive, HCMV antiviral -99, Vaccinia Venus inactive and Marburg entry inh inactive.
COc1ccc(OC)c(/C=C/C(=O)c2ccc3c(c2)OCCO3)c1 was read as HCV inh inconclusive and HCMV antiviral -100.2.
For Cc1ccc(NC(=O)CNC(=O)c2ccc(OC(F)F)cc2)cc1S(=O)(=O)N1CCCCCC1 the results were HCV inh 15.8µM and HCMV antiviral inactive.
Screening COc1ccccc1NC(=O)C1=C(C)Nc2ncnn2C1c1ccc[nH]1 (stereo not drawn) returned VACV mCherry inh inactive, Lassa entry inh inactive, HCMV antiviral inactive and Vaccinia Venus inactive.
For C/C(=N/NC(=O)Cc1c(C)[nH][nH]c1=O)c1ccc(O)cc1 the results were VACV mCherry inh inactive, HCV inh inactive, Lassa entry inh inconclusive, HCMV antiviral inactive, Vaccinia Venus inactive and Marburg entry inh inactive.
Screening CN(C)CCNC(=O)c1ccc2c(c1)N(Cc1c(F)cccc1Cl)C(=O)c1ccccc1S2 returned VACV mCherry inh inactive, Lassa entry inh inconclusive, HCMV antiviral inconclusive, Vaccinia Venus inactive and Marburg entry inh inconclusive.
Screening CCOC(=O)C(C(=O)OCC)c1cc(Br)c2noc3c2c1C(=O)c1ccccc1-3 returned VACV mCherry inh inactive[1.46 µM], HCV inh inconclusive, Lassa entry inh 11µM, HCMV antiviral -106, Vaccinia Venus inactive and Marburg entry inh inconclusive.
`COc1ccc(CNc2oc(-c3ccc(COc4ccc(OC)cc4)o3)nc2C#N)cc1` gave VACV mCherry inh inactive, Lassa entry inh inconclusive, HCMV antiviral inactive, Vaccinia Venus inactive and Marburg entry inh inconclusive.
CCOc1ccccc1C1C(C(=O)Nc2ccccc2)=C(C)Nc2nc(SCC(=O)c3ccc(C)cc3)nn21 (stereo not drawn) was read as VACV mCherry inh inactive, Lassa entry inh inactive, HCMV antiviral -72 and Vaccinia Venus inactive.
Screening Cc1nn(-c2ccccc2)c(Cl)c1C1C(C#N)=C(N)Oc2n[nH]c(C)c21 (stereo not drawn) returned VACV mCherry inh inactive, HCV inh inactive, Lassa entry inh inactive, HCMV antiviral -103, Vaccinia Venus inactive and Marburg entry inh inactive.

Screening data: PubChem BioAssay, National Center for Advancing Translational Sciences (NCATS)
